Experimental findings from PubChem BioAssay (Tox21) are described below.

Values without a mark were called inactive. The call rests on the fitted dose curve; in most records, active means well fitted activation curve with a large enough effect in the repeat runs; inconclusive means weak or mixed curves; inactive means flat fitted curve, though single readings scatter.
On the % scale 0 is the no-effect control and ±100 the full control effect.

This test is described as follows: A CellTox Green Cytotoxicity Assay to monitor cytotoxicity in HEK293 cells - 0 hour (AID 1224869). Further: nearly all actives have a fitted effect of over 50% in size. The settings on record: CellTox Green fluorescence; series mostly up to 76.8 µM; cytotoxicity: at the top concentration. From the text:
National Center for Advancing Translational Sciences [NCATS]
NIH Chemical Genomics Center [NCGC]
U.S. Environmental Protection Agency [EPA]
National Institutes of Environmental Health Sciences [NIEHS]
National Toxicology Program [NTP]
Cell-based models are critical for drug discovery. Determining the natural cytotoxic effects resulting from test compounds is an essential research activity. A CellTox Green Cytotoxicity Assay to monitor cytotoxicity in real time of continues cell culture during 40 hours of the compound treatment was used to screen Tox21 10K library compounds in Hek293 cells. CellTox Green Cytotoxicity Assay is a nonlytic, homogeneous, biofluorescent method to measure cytotoxicity in cell culture after experimental manipulation. The assay system uses a proprietary asymmetric cyanine dye that is excluded from viable cells but preferentially stains the dead cell's DNA. […] Viable cells produce no appreciable increases in fluorescence. Therefore, the fluorescence signal produced by the binding interaction with dead cell DNA is proportional to cytotoxicity.
The mixture of Hek293 cell suspension and reagents were dispensed at 600cells/6 ul/well in 1536-well tissue culture treated black solid bottom plates using a Multidrop dispenser. After the assay plates were incubated at a 37 C/5% CO2 incubator for 5 hours, 23 nL of compounds dissolved in DMSO, positive and negative controls was transferred to the assay plate by a pintool work station. The plates were incubated at 37 C for 40 hours. The fluorescence intensity were measured at 0h, 8h, 16h, 24h, 32h and 40h time points using ViewLux plate reader during compound treatment.
Consider `Cc1nc(C)c(C)nc1C`, for which the “cytotoxicity” value was -1.22%.
Regarding `CCC(C)C1N=C(C)C(C)S1` (stereo not given), the “cytotoxicity” value was 1.59%.
In the case of `O=[N+]([O-])c1ccc(Cl)cc1Cl` it was 1.04%.
On to `CCC1=C(C)CN(C(=O)NCCc2ccc(S(=O)(=O)NC(=O)NC3CCC(C)CC3)cc2)C1=O` (stereo not given), for which the “cytotoxicity” value was 2.93% [at 35.3 µM].
With `CC(=O)CC/C=C(\C)CC/C=C(\C)CC/C=C(\C)CCC=C(C)C`, the “cytotoxicity” value is 3.89% [at 35.3 µM].
In the case of `C1=COCCC1` it was -0.247%; in that of `CCCC(=O)OCc1ccccc1`, 1.5%.
Then `CCCC1CCCC(=O)O1` (stereo not given), with -2.19%; and `O=C1c2ccccc2C(=O)c2c1ccc(O)c2O`, with 4.45% [at 35.3 µM]; and `COC(=O)C(C)(C)C`, with 3.05%.
Then `CCC(=O)O[C@]1(C(=O)COC)[C@@H](C)C[C@H]2[C@@H]3CCC4=CC(=O)C=C[C@]4(C)C3(F)[C@@H](O)C[C@@]21C` (stereo not given in full), with -0.0707% [at 35.3 µM]; and `O=C(Cl)c1ccc(F)c(Cl)c1`, with -2.48%.
Consider `C/C(=C\C(C)CC(C)CC(C)C)C1CC(=O)OC1=O` (stereo not given), for which the “cytotoxicity” value was 4%.
Then `CC1(C)CC(=O)CC(C)(C)N1`, with -5.14%.
In the case of `CC(C)=CCC/C(C)=C/C=N/O` it was -7.74%; in that of `O=C(c1ccc(Cl)cc1)c1ccc(Cl)cc1`, -0.083%; in that of `O=C(O)c1cccc(C(=O)O)c1C(=O)O`, -0.839%.
In the case of `O=C(O)CCc1nc2ccccc2[nH]1` it was -5.04% [at 35.3 µM]; in that of `CCc1ccc(C(=O)C(C)CN2CCCCC2)cc1` (stereo not given), -5.76% [at 35.3 µM]; in that of `CCOc1ccc2c(c1)C(C)CC(C)(C)N2` (stereo not given), 8.74%.
Take `CCc1ccc2c(c1)C(=O)c1ccccc1C2=O`: the “cytotoxicity” value was -5.77%.
In the case of `CCCCCCCCC(=O)OCC(C)OC(=O)CCCCCCCC` (stereo not given) it was 0.312%; in that of `O=C(O)c1ccc(O)c(O)c1`, -0.179%.
Then `c1ccc(CCNc2nc(-c3ccccc3)cs2)cc1`, with -1.74% [at 35.3 µM]; and `O=C(O)c1ccccc1-n1cc(C(=O)O)c(=O)c2cc(Nc3c(F)cc(F)cc3Cl)c(Cl)cc21`, with 0.439%.
Then `C=C(C)C(=O)OCCCCCCCCCCOC(=O)C(=C)C`, with 2.74%; and `CCCCC(CC)COCCC#N` (stereo not given), with -5.18%.
With `Oc1ccc(CCNCCCCCCNCCc2ccccc2)cc1O`, the “cytotoxicity” value is -1.77% [at 35.3 µM].
In the case of `CC(C)=CCCC(C)C=O` (stereo not given) it was 8.43%; in that of `Clc1cc(Cl)c2c(c1)N=C1CCCCCN1C2`, 2.82% [at 35.3 µM].
In the case of `O=C(OC1C[C@H]2CC[C@@H](C1)[N+]21CCCC1)C(O)(c1ccccc1)c1ccccc1` (stereo not given in full) it was -2.01% [at 35.3 µM].
Take `Cc1ccc(NC(=O)c2ccc(CN3CCN(C)CC3)cc2)cc1Nc1nccc(-c2cccnc2)n1`: the “cytotoxicity” value is -1.62% [at 35.3 µM].
Then `C=CC(=O)NC(C)(C)C`, with -4.47%; and `O=C(Nc1ccc2c(c1)Cc1ccccc1-2)C(F)(F)F`, with -3.36%.
In the case of `COC(=O)/C=C/C(C)=C\C=C\C(C)=C\C=C\C=C(C)\C=C\C=C(C)\C=C\C(=O)O` it was 1.32%; in that of `C=CCCC`, -2.26%; in that of `CCCN(C1CCN(C(=O)C2CCNCC2)CC1)[C@@H]1CCc2ccc(OC)cc2C1`, 1.8%.
In the case of `CCCCCO`, the “cytotoxicity” value is 2.24%.
Regarding `CC(CC(C#N)(c1ccccc1)C(C)C)N(C)C` (stereo not given), the “cytotoxicity” value was 2.17% [at 35.3 µM].
In the case of `C[C@H](N)C(=O)N[C@@H](C)C(=O)NC1[C@H]2CN(c3nc4c(cc3F)c(=O)c(C(=O)O)cn4-c3ccc(F)cc3F)C[C@@H]12` (stereo not given in full) it was 2.22% [at 35.3 µM].
